# Laboratory results taken from PubChem BioAssay (Tox21).
# Active and inactive are the calls of the source. Where a call stands in place of a potency, no number is given. Unless noted, calls come from the whole dose curve; as a rule, active = well fitted curve in the direction sought with a large enough effect in the repeat runs; inconclusive = weak or mixed curves; inactive = no such curve, though single readings can be large; an effect the other way counts as inactive or inconclusive.
# Experiments:
# [1] = qHTS assay to identify small molecule antagonists of the glucocorticoid receptor (GR) signaling pathway - cell viability counter screen (AID 720693); note: nearly all actives have a fitted effect of over 55% in size
# [2] = qHTS assay for identifying genotoxic compounds that show differential cytotoxicity against isogenic chicken DT40 cell lines with known DNA damage response pathways - wild type cell line (AID 743012); note: nearly all actives have a fitted effect of over 60% in size; note: potency is the fitted concentration of half-maximal effect
# Method in brief: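 First, wild type DT40 cells were plated at 300 per well and equilibrated about 0.5 h at 37 C/5% CO2. Next, compounds in DMSO were added and exposure lasted 40 h. Finally, CellTiter-Glo was added for 30 min at room temperature and luminescence recorded.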
# [3] = qHTS assay to identify small molecule antagonists of the androgen receptor (AR) signaling pathway - cell viability counter screen (AID 743033; note: nearly all actives have a fitted effect of over 45% in size)
# [4] = qHTS assay to identify small molecule antagonists of the androgen receptor (AR) signaling pathway using the MDA cell line - cell viability counter screen (AID 743041; note: nearly all actives have a fitted effect of over 45% in size; note: potency is the fitted concentration of half-maximal effect)
# Method in brief: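 Viability counter screen run alongside the AR antagonist reporter: cells seeded 5 h before compound, R1881 added, 16 h incubation at 37C without CO2, fluorescent CellTiter-Fluor signal quantified.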
# [5] = qHTS assay to identify small molecule antagonists of the thyroid receptor (TR) signaling pathway - cell viability counter screen (AID 743064); note: nearly all actives have a fitted effect of over 50% in size; note: potency is the fitted concentration of half-maximal effect
# Method in brief: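 Plate GH3.TRE-Luc cells; incubate 4 h at 37 °C; add compound, then T3 to 1 nM final; incubate 23.5 h; add CellTiter-Fluor; incubate 30 min at 37 °C, 5% CO2; read fluorescence.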
# [6] = qHTS assay to identify small molecule antagonists of the thyroid receptor (TR) signaling pathway (AID 743065); note: nearly all actives have a fitted effect of over 55% in size; note: potency is the fitted concentration of half-maximal effect
# Method in brief: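 GH3.TRE-Luc rat pituitary cells carrying two TR response elements driving luciferase were plated for 4 h, given compound plus 1 nM T3 (final), and incubated 23.5 h at 37 C. ONE-Glo luminescence measured reporter inhibition; CellTiter-Fluor fluorescence tracked cytotoxicity.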
# [7] = tested on: thyroid hormone receptor (rat, GH3 cells); assay: qHTS assay to identify small molecule agonists of the thyroid receptor (TR) signaling pathway (AID 743066; calls by dose curve)
# [8] = molecular target: Estrogen receptor (Homo sapiens) (UniProt P03372); assay: qHTS assay to identify small molecule antagonists of the estrogen receptor alpha (ER-alpha) signaling pathway (AID 743069; active = well fitted curve in the direction sought with a large enough effect in the signal ratio in the repeat runs, not every such curve was filed as active; inconclusive = weak or mixed curves, or effect the other way; inactive = no such curve, though single readings can be large or run the other way; the % refers to the signal ratio)
# Method in brief: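 Estradiol-stimulated ER-alpha-UAS-bla HEK293 cells, 18 hr compound exposure at 37C. LiveBLAzer B/G substrate, 2 hr RT, fluorescence read.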
# [9] = qHTS assay to identify small molecule antagonists of the estrogen receptor alpha (ER-alpha) signaling pathway - cell viability counter screen (AID 743074; calls by dose curve;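 note: HEK293 cells carrying ER-alpha-UAS-bla reporter stimulated with 17beta-estradiol; nearly all actives have a fitted effect of over 45% in size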)
# [10] = molecular target: Estrogen receptor (Homo sapiens) (UniProt P03372); assay: qHTS assay to identify small molecule agonists of the estrogen receptor alpha (ER-alpha) signaling pathway (AID 743075; calls by dose curve;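 note: HEK293 GripTite cells with ER-alpha and UAS-driven beta-lactamase reporter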; note: potency is the fitted concentration of half-maximal effect)
# [11] = qHTS assay to identify small molecule antagonists of the estrogen receptor alpha (ER-alpha) signaling pathway using the BG1 cell line - cell viability counter screen (AID 743081);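 note: compound given together with 17beta-estradiol as the ER stimulus; nearly all actives have a fitted effect of over 45% in size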
# Aromatase (Homo sapiens) = Aromatase (Homo sapiens) (UniProt P11511); assay: qHTS assay to identify aromatase inhibitors (AID 743083); note: nearly all actives have a fitted effect of over 55% in size; note: potency is the fitted concentration of half-maximal effect
# [12] = qHTS assay for identifying genotoxic compounds that show differential cytotoxicity against isogenic chicken DT40 cell lines with known DNA damage response pathways - Rad54/Ku70 mutant cell line (AID 743015); note: nearly all actives have a fitted effect of over 60% in size; note: potency is the fitted concentration of half-maximal effect
# [13] = molecular target: Estrogen receptor (Homo sapiens) (UniProt P03372); assay: qHTS assay to identify small molecule agonists of the estrogen receptor alpha (ER-alpha) signaling pathway using the BG1 cell line (AID 743079); conditions: BG1Luc4E2 cells, ERE-luciferase agonist, 22 h; activation: at 70.3 µM (top of the series); note: nearly all actives have a fitted effect of over 20% in size; note: potency is the fitted concentration of half-maximal effect
# [14] = qHTS assay to identify small molecule antagonists of the estrogen receptor alpha (ER-alpha) signaling pathway using the BG1 cell line (AID 743080; calls by dose curve;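 note: BG1 cells stimulated with 17beta-estradiol alongside compound; nearly all actives have a fitted effect of over 25% in size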)
# Method in brief: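 Endogenous full-length ER-alpha in BG1-Luc-4E2 cells drives a stably integrated 4×ERE luciferase gene; compounds were tested against 17beta-estradiol over 21.5 h, with luminescence and multiplexed viability fluorescence recorded.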
# [15] = molecular target: Androgen receptor (Homo sapiens) (UniProt P10275); assay: qHTS assay to identify small molecule antagonists of the androgen receptor (AR) signaling pathway (AID 743035; active = well fitted inhibition curve with a large enough effect in the signal ratio in the repeat runs, not every such curve was filed as active; inconclusive = weak or mixed curves, or effect the other way; inactive = no such curve, though single readings can be large or run the other way; the % refers to the signal ratio)
# Method in brief: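 Beta-lactamase FRET read (2 h RT incubation with LiveBLAzer B/G) following 16 h of compound plus R1881 treatment of AR-UAS-bla HEK293 cells, which had been pre-incubated 4 h at 37C.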
# [16] = molecular target: Androgen receptor (Homo sapiens) (UniProt P10275); assay: qHTS assay to identify small molecule agonists of the androgen receptor (AR) signaling pathway (AID 743036; active = well fitted activation curve with a large enough effect in the signal ratio in the repeat runs, with a control signal flat, not every such curve was filed as active; inconclusive = weak or mixed curves, or effect the other way; inactive = no such curve, though single readings can be large or run the other way; the % refers to the signal ratio)
# Method in brief: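 Reporter line: GeneBLAzer AR-UAS-bla-GripTite (HEK293). Steps: plate cells, 4 h rest, add compounds, 16 h at 37C, add LiveBLAzer B/G substrate, 2 h at RT, read fluorescence.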
# [17] = molecular target: Androgen receptor (Homo sapiens) (UniProt P10275); assay: qHTS assay to identify small molecule agonists of the androgen receptor (AR) signaling pathway using the MDA cell line (AID 743040; note: nearly all actives have a fitted effect of over 20% in size)
# Method in brief: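 Luminescence from ONE-Glo, read after 30 min at room temperature, reflects MMTV-driven luciferase in MDA-kb2 cells (AR- and GR-responsive). Treatment lasted 16 h at 37C, 0% CO2.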
# [18] = molecular target: Androgen receptor (Homo sapiens) (UniProt P10275); assay: qHTS assay to identify small molecule antagonists of the androgen receptor (AR) signaling pathway using the MDA cell line (AID 743042; note: nearly all actives have a fitted effect of over 55% in size)
# Method in brief: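 MDA-kb2 cells (human breast carcinoma, stably carrying an MMTV-luciferase reporter responsive to AR and GR) were plated at 3,000 cells/well and preincubated 5 hr at 37C, then given compound plus R1881 agonist for 16 h. ONE-Glo luminescence was read.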
# Chain of Estrogen receptor (Homo sapiens) (P03372 whole entry, looked up): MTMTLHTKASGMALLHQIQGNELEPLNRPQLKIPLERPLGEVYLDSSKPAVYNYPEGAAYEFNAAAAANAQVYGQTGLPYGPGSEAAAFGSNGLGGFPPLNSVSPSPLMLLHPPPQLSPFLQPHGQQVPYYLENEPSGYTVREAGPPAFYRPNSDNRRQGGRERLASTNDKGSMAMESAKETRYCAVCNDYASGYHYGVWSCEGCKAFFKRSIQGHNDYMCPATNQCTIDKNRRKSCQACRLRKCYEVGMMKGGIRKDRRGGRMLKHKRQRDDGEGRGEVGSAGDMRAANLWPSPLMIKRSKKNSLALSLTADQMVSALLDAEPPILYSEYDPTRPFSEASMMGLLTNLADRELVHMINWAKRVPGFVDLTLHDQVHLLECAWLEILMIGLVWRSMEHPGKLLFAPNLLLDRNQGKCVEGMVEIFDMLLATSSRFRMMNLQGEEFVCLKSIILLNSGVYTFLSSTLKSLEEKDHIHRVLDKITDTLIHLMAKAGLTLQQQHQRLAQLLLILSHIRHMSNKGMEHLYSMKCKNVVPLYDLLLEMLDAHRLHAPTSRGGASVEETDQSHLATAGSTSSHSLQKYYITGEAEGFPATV
# Chain of Androgen receptor (Homo sapiens) (P10275 whole entry, looked up): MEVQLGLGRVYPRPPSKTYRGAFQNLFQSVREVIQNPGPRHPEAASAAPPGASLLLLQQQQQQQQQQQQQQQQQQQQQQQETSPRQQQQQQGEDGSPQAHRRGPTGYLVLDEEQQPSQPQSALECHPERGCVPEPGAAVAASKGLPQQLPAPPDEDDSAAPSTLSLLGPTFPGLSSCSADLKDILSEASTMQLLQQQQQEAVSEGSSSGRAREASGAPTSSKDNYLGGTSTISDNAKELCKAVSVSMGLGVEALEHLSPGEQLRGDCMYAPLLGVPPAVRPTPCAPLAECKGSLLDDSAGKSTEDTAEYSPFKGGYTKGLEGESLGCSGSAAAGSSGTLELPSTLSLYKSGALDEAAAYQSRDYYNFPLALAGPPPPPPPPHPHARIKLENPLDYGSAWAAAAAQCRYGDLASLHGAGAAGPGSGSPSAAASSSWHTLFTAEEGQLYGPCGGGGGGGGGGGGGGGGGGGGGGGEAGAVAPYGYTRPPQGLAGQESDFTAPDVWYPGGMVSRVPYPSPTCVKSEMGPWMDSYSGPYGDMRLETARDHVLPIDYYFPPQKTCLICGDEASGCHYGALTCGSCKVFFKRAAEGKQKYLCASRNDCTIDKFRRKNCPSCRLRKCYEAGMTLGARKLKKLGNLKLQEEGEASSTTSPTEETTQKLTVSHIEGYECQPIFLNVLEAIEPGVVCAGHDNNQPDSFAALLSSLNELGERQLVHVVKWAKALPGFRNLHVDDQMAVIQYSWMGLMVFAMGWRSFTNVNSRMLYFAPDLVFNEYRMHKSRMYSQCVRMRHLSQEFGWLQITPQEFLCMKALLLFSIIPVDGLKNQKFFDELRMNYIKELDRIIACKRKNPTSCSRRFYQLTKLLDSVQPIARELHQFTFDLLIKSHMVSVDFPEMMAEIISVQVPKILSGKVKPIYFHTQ
# Chain of Aromatase (Homo sapiens) (P11511 whole entry, looked up): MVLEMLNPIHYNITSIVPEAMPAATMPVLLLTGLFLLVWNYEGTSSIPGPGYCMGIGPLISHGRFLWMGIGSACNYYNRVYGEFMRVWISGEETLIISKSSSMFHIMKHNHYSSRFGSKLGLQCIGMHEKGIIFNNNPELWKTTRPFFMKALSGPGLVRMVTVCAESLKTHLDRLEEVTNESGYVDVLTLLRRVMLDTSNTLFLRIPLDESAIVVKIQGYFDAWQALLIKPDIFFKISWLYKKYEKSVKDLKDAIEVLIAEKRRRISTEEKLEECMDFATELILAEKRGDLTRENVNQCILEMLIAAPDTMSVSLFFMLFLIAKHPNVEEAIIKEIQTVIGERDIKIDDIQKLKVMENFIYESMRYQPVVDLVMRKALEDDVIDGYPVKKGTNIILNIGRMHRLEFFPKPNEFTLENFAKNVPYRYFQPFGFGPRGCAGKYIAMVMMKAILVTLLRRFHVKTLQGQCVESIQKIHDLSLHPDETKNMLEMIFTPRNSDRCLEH
Structure (SMILES),Potency [1],Potency [2],Potency [3],Potency [4],Potency [5],Potency [6],Potency [7],Potency [8],Potency [9],Potency [10],Potency [11],Potency (Aromatase (Homo sapiens)),Potency [12],Potency [13],Potency [14],Potency [15],Potency [16],Potency [17],Potency [18],activation [13]
COc1ccc(/C=C/C(=O)OCCC(C)C)cc1,inactive,inactive,inactive,inactive,inactive,inactive,inactive,inactive,inactive,inactive,inactive,inactive,–,–,–,–,–,–,–,–
CN(C)C=Nc1c(I)cc(I)c(CCC(=O)O)c1I,inactive,inactive,–,inactive,inactive,inactive,inactive,–,inactive,inactive,inactive,inactive,inactive,inactive,inactive,–,–,–,–,–
CC[C@H]1OC(=O)[C@H](C)[C@@H](O[C@H]2C[C@@](C)(OC)[C@@H](O)[C@H](C)O2)[C@H](C)[C@@H](O[C@@H]2O[C@H](C)C[C@H](N(C)C)[C@H]2O)[C@](C)(O)C[C@@H](C)[C@@H]2N[C@@H](COCCOC)O[C@@H]([C@H]2C)[C@]1(C)O,inactive,inactive,inactive,–,inactive,inactive,inactive,–,inactive,inactive,inactive,inactive,inactive,inactive,inactive,–,–,–,–,–
O=C(COc1ccc(Cl)cc1)OCCNC12CC3CC(CC(C3)C1)C2,inactive,inactive,inactive,inactive,–,–,–,inactive,inactive,inactive,inactive,inactive,–,inactive,inactive,–,–,–,–,–
CC(=O)O[C@H]1CC[C@@]2(C)C(=CC[C@@H]3[C@@H]2CC[C@]2(C)C(c4cccnc4)=CC[C@@H]32)C1,inactive,5.31 µM (active),inactive,inactive,29.8 µM (active),–,inactive,inactive,inactive,13.4 µM [activator] (active),inactive,inactive,–,29.8 µM (active),inactive,inactive,inactive,inactive,inactive,–
C[C@]12C=CC(=O)N[C@@H]1CC[C@@H]1[C@@H]2CC[C@]2(C)[C@@H](C(=O)Nc3cc(C(F)(F)F)ccc3C(F)(F)F)CC[C@@H]12,inactive,4.22 µM (active),inactive,–,inactive,–,inactive,–,–,inactive,inactive,inactive,2.66 µM (active),–,–,–,–,–,–,–
CC(C)=CCC/C(C)=C/C=C/C(C)=C/C=C/C(C)=C/C=C/C=C(C)/C=C/C=C(C)/C=C/C=C(\C)CCC=C(C)C,inactive,29.8 µM (active),inactive,inactive,inactive,–,inactive,inactive,inactive,7.56 µM [inconclusive] (active),inactive,inactive,–,6.68 µM (active),inactive,–,–,inactive,inactive,–
CN(CC(=O)N1CCOCC1)Cc1c(Cl)cccc1NC(=O)c1ccccc1,inactive,23.7 µM (active),inactive,inactive,–,–,–,–,inactive,inactive,inactive,–,–,inactive,inactive,–,–,–,–,–
CCC(Oc1ccccc1)C(=O)N[C@@H]1C(=O)N2[C@@H]1SC(C)(C)[C@@H]2C(=O)O (some centres not stated),inactive,inactive,inactive,–,inactive,inactive,inactive,–,inactive,inactive,inactive,inactive,inactive,inactive,inactive,–,–,–,–,–
O=C(O)CC/C=C\CC[C@@H]1[C@@H](N2CCCCC2)[C@@H](O)C[C@@H]1OCc1ccc(-c2ccccc2)cc1,inactive,13.3 µM (active),inactive,inactive,inactive,inactive,inactive,inactive,inactive,inactive,inactive,inactive,–,inactive,inactive,–,inactive,inactive,inactive,–
Cc1ccccc1OCC(O)CNCCOc1ccc(C(N)=O)cc1 (configuration not stated),inactive,inactive,inactive,inactive,–,–,–,–,inactive,–,inactive,inactive,inactive,–,–,–,–,–,–,–
CCCCC(=O)O[C@H]1CC[C@H]2[C@@H]3CCc4cc(O)ccc4[C@H]3CC[C@]12C,inactive,18.8 µM (active),inactive,inactive,–,–,–,–,inactive,0.0006 µM [inconclusive] (active),inactive,inactive,16.8 µM (active),–,inactive,–,–,–,–,61.2% (active)
O=S(=O)(O)CCCS(=O)(=O)O,inactive,inactive,–,inactive,inactive,inactive,inactive,inactive,inactive,inactive,inactive,inactive,inactive,inactive,inactive,–,–,–,–,–
Cc1ncc(COP(=O)(O)O)c(CN)c1O,inactive,inactive,inactive,–,inactive,inactive,inactive,inactive,–,inactive,inactive,inactive,inactive,inactive,inactive,–,–,–,–,–
C/C1=C2N=C(/C=C3N=C(/C(C)=C4\[N-]C(C(CC(N)=O)C4(C)CCC(=O)NCC(C)OP(=O)([O-])OC4C(CO)OC(n5cnc6cc(C)c(C)cc65)C4O)C4(C)N=C1C(CCC(N)=O)C4(C)CC(N)=O)C(CCC(N)=O)C\3(C)C)C(CCC(N)=O)C/2(C)CC(N)=O.[CH3-].[Co+3] (configuration not stated),inactive,inactive,inactive,23.7 µM (active),29.8 µM (active),11.9 µM (active),inactive,–,–,–,–,13.3 µM (active),–,–,–,–,–,–,–,–
C[C@H](CSC(=O)c1ccccc1)C(=O)N1C[C@@H](Sc2ccccc2)C[C@H]1C(=O)O,inactive,inactive,–,inactive,inactive,inactive,inactive,inactive,inactive,inactive,inactive,inactive,inactive,inactive,inactive,–,–,–,–,–
